Assay outcomes deposited in PubChem by National Center for Advancing Translational Sciences (NCATS).
Pf growth 48h: inhibits P. falciparum growth in the first generation, 48 h; P. falciparum luciferase growth in erythrocytes, 48 h; Potency, µM (titrated, usually from 28.7 µM), actives largely listed as inhibitors; 310,000 compounds, 5.9% hits; AID 504832
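Cell-based growth assay: transgenic P. falciparum expressing firefly luciferase, cultured in red cells within RPMI 1640 containing 0.5% w/v Albumax, 24 mM bicarbonate and gentamycin. A drop in luciferase activity indicates inhibition.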
Pf growth 96h: P. falciparum growth inhibition at 96 hour, primary screen for plastid delayed-death inhibitors; P. falciparum luciferase reporter growth, 96 h; Potency, µM (series often up to 28.7 µM), actives largely listed as inhibitors; 320,000 compounds, 6.9% hits
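Compounds incubated with erythrocytes infected by luciferase-expressing P. falciparum (2% hematocrit, 0.05% parasitemia final) for 96 hours, 37 C in 5% CO2. Growth inhibition scored as decreased luciferase luminescence.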
SARS PLpro yeast: SARS-CoV PLP inhibition in yeast; S. cerevisiae expressing SARS-CoV PLpro, growth rescue; Potency, µM (top dose mostly 32.9 µM), actives largely listed as activators; 330,000 compounds, 0.19% hits; AID 485353; calls by dose curve; note: nearly all actives have a fitted effect of over 55% in size
Sm TGR inh: blocks Schistosoma mansoni thioredoxin glutathione reductase | Q962Y6 | purified TGR, DTNB reduction, TNB absorbance 405 nm | Potency, µM (series often up to 114 µM), usual class: inhibitors | 360,000 compounds, 3% hits | AID 485364; note: nearly all actives have a fitted effect of over 60% in size
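First, TGR (20 nM dispensed) and NADPH were mixed with compound. Second, a 15 min room-temperature incubation followed. Third, further NADPH and then DTNB were added to start the reaction. Finally, TNB absorbance was monitored kinetically.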
Hits are given with their value; [ ] = dose if it differs, or a comment. Rows were chosen to be rich in hits. Some 12% of all compounds tested hit in one or more screens of this group. Unless noted, calls come from the whole dose curve; as a rule, active = well fitted curve in the direction sought with a large enough effect; inconclusive = small, poorly fitted or top-dose-only effect, or another doubt; inactive = no such curve, though single readings can be large; an effect the other way counts as inactive or inconclusive.

`CCOc1ccc(S(=O)(=O)NCCc2csc(-c3ccc(Cl)cc3)n2)cc1` gave Sm TGR inh inactive.
Screening CCOc1ccccc1NC(=O)NC1(C(=O)NCc2cccnc2)CCCCC1 returned Pf growth 48h inactive, Pf growth 96h inactive, SARS PLpro yeast inactive and Sm TGR inh inactive.
CC1CN(S(=O)(=O)c2ccc(C(=O)Nc3nc(-c4cc5ccccc5o4)cs3)cc2)CC(C)O1 (stereo not drawn) was read as Pf growth 48h inactive, Pf growth 96h inactive, SARS PLpro yeast inactive and Sm TGR inh inactive.
`COc1ccc(S(=O)(=O)N2CCCCC2)cc1NC(=O)Cc1sc(C)nc1-c1ccc(F)cc1` gave Pf growth 48h 12µM, Pf growth 96h inconclusive, SARS PLpro yeast inactive and Sm TGR inh inactive.
For Cc1ccc(CN2CCSc3ccc(C(=O)NC4CCN(Cc5ccccc5)CC4)cc32)cc1 the results were Pf growth 48h inconclusive, Pf growth 96h inactive, SARS PLpro yeast inactive and Sm TGR inh inactive.
For COc1ccc(CCNC(=O)/C=C/C(=O)O)cc1 the results were Pf growth 48h inactive, Pf growth 96h inactive and SARS PLpro yeast inactive.
`CCC(CC)C(=O)N1CCc2cc(OC)c(OC)cc2C1COc1ccc(C(=O)OC)cc1` (stereo not drawn) gave Sm TGR inh inactive.
For C[C@@H]1NCCc2cc(O)c(O)cc21 the results were Pf growth 48h inactive, Pf growth 96h inactive and Sm TGR inh 45µM.
For CC1CCCCN1C(=O)CSc1nc2ccccc2nc1Cc1ccccc1 (stereo not drawn) the results were Sm TGR inh inactive.
For Nc1nc(Nc2ccccc2F)sc1C(=O)c1ccc(Cl)cc1 the results were Sm TGR inh inactive.
For CCn1c(C)c(C(C)=O)c(N2CCCCC2)nc1=S the results were Pf growth 48h inactive, Pf growth 96h 11.7µM, SARS PLpro yeast inactive and Sm TGR inh inactive.
`CCCOc1ccc(NC(=O)CC2C(=O)N(C)C(=S)N2Cc2cccs2)cc1` (stereo not drawn) gave Pf growth 48h 11.7µM, Pf growth 96h inconclusive, SARS PLpro yeast inactive and Sm TGR inh inactive.
Screening COc1cc(OC)c(NC(=O)CN(C)S(=O)(=O)c2ccc3c(c2)CCCC(=O)N3)cc1Cl returned Sm TGR inh inactive.
`COc1ccccc1NC(=O)CSCc1nc2ccccc2[nH]1` gave Pf growth 48h inconclusive, Pf growth 96h 11.7µM, SARS PLpro yeast inactive and Sm TGR inh inactive.
For CCCOc1ccccc1NC(=O)Nc1ccccc1Cl the results were Pf growth 48h inactive[5.75 µM], Pf growth 96h 8.3µM, SARS PLpro yeast inactive and Sm TGR inh inactive.
Cc1cc(N2C(=O)CC(N3CCC(n4c(=O)[nH]c5ccccc54)CC3)C2=O)no1 (stereo not drawn) was read as Pf growth 48h inactive, SARS PLpro yeast inactive and Sm TGR inh 22.4µM.
Screening CCN(C(=O)c1cc2c(=O)n3ccccc3nc2n1C)C1CCCCC1 returned Pf growth 48h inactive, Pf growth 96h inactive, SARS PLpro yeast inactive and Sm TGR inh inactive.
`COc1ccc(NC(=O)CC2C(=O)NCCN2C(=O)c2ccc(Cl)cc2)cc1` (stereo not drawn) gave Pf growth 48h inactive, Pf growth 96h inactive, SARS PLpro yeast inactive and Sm TGR inh inactive.
CC(C)Oc1cc(O)c2c(=O)c(-c3ccc(O)cc3)coc2c1 was read as Pf growth 48h inactive, Pf growth 96h 2.9µM, SARS PLpro yeast inactive and Sm TGR inh inactive.
Screening C=C(C)COc1ccc2c(C)c(C)c(=O)oc2c1OCC(=C)C returned Pf growth 48h 12µM, Pf growth 96h inactive, SARS PLpro yeast inactive and Sm TGR inh inactive.
`Cc1ccc2c(c1C)NC(C(=O)O)C1CC=CC21` (stereo not drawn) gave Pf growth 48h inconclusive, SARS PLpro yeast inactive and Sm TGR inh 2.51µM.
`O=C(CSc1nc2ccsc2c(=O)n1-c1ccc(Br)cc1)NCc1ccc(Cl)cc1` gave Sm TGR inh inactive.
`COc1ccc(C2C(=O)N(C3CCCCC3)CC(=O)N2Cc2ccco2)cc1` (stereo not drawn) gave Pf growth 48h inactive, Pf growth 96h inactive, SARS PLpro yeast inactive and Sm TGR inh 32µM.
`CCOc1ccccc1CNC(=O)CCn1ccc2cc(S(=O)(=O)N3CCC(C)CC3)ccc21` gave Sm TGR inh inactive.
CCc1nnc(NS(=O)(=O)c2ccc(NC(=S)NC(=O)c3ccc(F)cc3)cc2)s1 was read as Pf growth 48h inactive, Pf growth 96h inactive, SARS PLpro yeast inconclusive and Sm TGR inh 44.7µM.
For O=C1c2ccccc2NC(c2cccc(O)c2)N1O (stereo not drawn) the results were Pf growth 48h inactive, Pf growth 96h inactive, SARS PLpro yeast inactive and Sm TGR inh inactive.
CCC(=O)Nc1ccc(N2CCN(C(=O)c3cccs3)CC2)cc1 was read as Pf growth 48h inactive, Pf growth 96h inactive and SARS PLpro yeast inactive.
Screening Cc1ccc(CNC(=O)[C@H]2C[C@@H]2[C@H](NP(=O)(c2ccccc2)c2ccccc2)c2ccccc2)o1 returned Pf growth 48h inconclusive, Pf growth 96h inconclusive, SARS PLpro yeast inactive and Sm TGR inh 50µM.
COc1ccc(N(CC(=O)NCCc2ccc(OC)c(OC)c2)S(=O)(=O)c2ccc(OC)c(OC)c2)cc1 was read as Pf growth 48h inactive, Pf growth 96h inactive, SARS PLpro yeast inactive and Sm TGR inh inactive.
For Cc1ccc(NCCC(=O)c2cccc([N+](=O)[O-])c2)cc1 the results were Pf growth 48h inactive, Pf growth 96h inactive, SARS PLpro yeast inactive and Sm TGR inh 0.4µM.
For Cc1cccc(NC(=S)NC2CCCC2)n1 the results were Pf growth 48h inactive, Pf growth 96h inactive, SARS PLpro yeast inactive and Sm TGR inh inconclusive.
Screening CCCn1c(=N)n(CC(O)c2ccc(C)cc2)c2ccccc21 (stereo not drawn) returned Pf growth 48h 5.2µM, Pf growth 96h 4.1µM, SARS PLpro yeast inactive and Sm TGR inh inactive.
`O=C(Nc1ccc(C(F)(F)F)cc1)c1cc(-c2cccnc2)nc2ccc(Br)cc12` gave Pf growth 48h 0.37µM, Pf growth 96h inconclusive, SARS PLpro yeast inactive and Sm TGR inh inactive.
For COc1ccc(C(c2nnnn2Cc2ccccc2)N2CCN(C(=O)c3ccco3)CC2)cc1 (stereo not drawn) the results were Pf growth 48h inconclusive, SARS PLpro yeast inactive and Sm TGR inh inconclusive.
Oc1ccc(Cl)cc1C1=Nc2ccccc2N=C(c2ccccc2)C1 was read as Sm TGR inh inactive.
O=C(CNCc1ccc(F)cc1)Nc1cc(S(=O)(=O)N2CCOCC2)ccc1Cl was read as SARS PLpro yeast inactive.
Cc1ccc(CNC(=O)Cn2ccn(-c3ccc(C)c(C)c3)c(=O)c2=O)cc1 was read as Sm TGR inh inactive.
